D2 ag-1 = activates the human D2 dopamine receptor; P14416; HEK293 T-REx D2 cells, calcium flux agonist mode; activation, % at 2 µM; 340,000 tested, 0.53% active; AID 485358;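 active = activation over 3 SD above normal in the single-dose calcium agonist read, cut at about 30% in these data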; also: 0% is about no effect
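In this primary screen, compounds producing a positive calcium signal within 180 s of addition to tetracycline-induced, force-coupled HEK293 Trex D2 cells are flagged; cells are dye-loaded with a no-wash calcium kit beforehand.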
D2 antagonist = antagonizes the human D2 dopamine receptor | inhibition, % at 10 µM | P14416 | AID 485344 | 340,000 tested, 2% active | HEK293 TREx D2 cells, calcium flux, dopamine EC80; in the data active = inhibition above about 30%; inactive = below that, where a call was filed; also: 0% is about no effect
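Measurement of antagonist activity uses fluorescent calcium dye in inducible HEK293 T-REx D2 cells: 10 s baseline, compound addition with 180 s read, EC80 dopamine addition with a further 180 s read.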
D2 PAM-1 = D2 dopamine receptor (human) potentiation | HEK293 T-REx D2, calcium flux, EC20 dopamine potentiation | potentiation, % at 10 µM | 340,000 tested, 0.34% active | AID 485347;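 active = potentiation over 3 SD above the plate norm, cut at about 30% in these data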; also: 0% is about no effect
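Tetracycline-induced HEK293 T-REx cells force-coupled to calcium signalling expressed D2; compounds were pin-added after a 10 s baseline, read kinetically 180 s, then an EC20 dopamine challenge followed with a further 180 s calcium read.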
D2 PAM-2 = human D2 receptor positive allosteric modulation; 360,000 tested, 0.23% active; DiscoveRx D2 beta-arrestin cells, luminescence, 90 min; 100% = 57 uM dopamine signal; potentiation, % (concentration not given with the values); AID 624464; P14416; in the data active = potentiation above about 50%; inconclusive = mostly about 30% to 49%
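PathHunter beta-arrestin assay in DiscoveRx D2 cells. Compounds were added with an EC20 of dopamine (50 nM final) for 90 min at 37 deg C. Luminescence was read 1 h after detection reagent, with 57 uM dopamine as the EC100 control.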
D2 ag-2 = agonists of human D2 dopamine receptor (beta-arrestin). DiscoveRx PathHunter D2 beta-arrestin, luminescence, 90 min; 100% = 57 uM dopamine signal. AID 624465. activation, % (concentration not given with the values). 360,000 tested, 0.084% active. P14416; in the data active = activation above about 40%; inconclusive = between about 15% and that limit
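DiscoveRx PathHunter D2 beta-arrestin cells (2,100/well) attached overnight, then compound-stimulated 90 min at 37 C in HBSS/10 mM HEPES/0.1% Tween-20 buffer; beta-galactosidase complementation read by luminescence after 1 h at ambient temperature. Dopamine 57 uM final (EC100) as control.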
D3 ag = confirmation of human D3 dopamine receptor agonists, beta-arrestin | shares compounds with D2 ag-1 | AID 720506 | Potency, µM (top dose mostly 76.9 µM), for inactives: at the highest dose activation, actives largely listed as activators | DiscoveRx D3 beta-arrestin cells, luminescence, 90 min | 2,300 tested, 4% active;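 also: potency is read from the fitted curve at half-maximal effect; 100% = dopamine control response; nearly all actives have a fitted effect of over 70% in size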
Target sequence (P35462 whole entry, looked up): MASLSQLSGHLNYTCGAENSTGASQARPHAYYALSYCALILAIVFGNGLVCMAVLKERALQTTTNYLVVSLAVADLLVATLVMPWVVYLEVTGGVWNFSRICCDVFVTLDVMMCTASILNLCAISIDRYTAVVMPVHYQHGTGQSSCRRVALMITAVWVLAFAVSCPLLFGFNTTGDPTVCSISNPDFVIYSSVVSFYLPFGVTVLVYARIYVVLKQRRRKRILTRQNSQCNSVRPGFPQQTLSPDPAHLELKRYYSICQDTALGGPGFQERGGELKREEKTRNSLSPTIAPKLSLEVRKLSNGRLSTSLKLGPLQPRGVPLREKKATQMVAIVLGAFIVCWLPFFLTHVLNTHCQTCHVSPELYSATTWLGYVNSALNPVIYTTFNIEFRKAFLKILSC
D2 ag-3 = D2 receptor agonism, beta-arrestin counterscreen | DiscoveRx PathHunter D2 beta-arrestin, luminescence, 90 min; response scale: percent relative to full dopamine signal | 2,300 tested, 5.9% active | shares compounds with D2 ag-1 | Potency, µM (doses to about 76.9 µM), inactives show top-dose activation, hits mostly activators; also: potency is read from the fitted curve at half-maximal effect; % of control where 0% means no effect; nearly all actives have a fitted effect of over 70% in size
The depositor's hits bear a star; ? = inconclusive; nt = no result shown. In the library only some 2.4% were active in any assay of this set; here they are far more common. Unless noted, calls follow the shape of the dose curve; as a rule, active = well fitted activation curve with a large enough effect; inconclusive = small, poorly fitted or top-dose-only effect; inactive = flat fitted curve, though single readings scatter.

SMILES | D2 ag-1 | D2 antagonist | D2 PAM-1 | D2 PAM-2 | D2 ag-2 | D3 ag | D2 ag-3
Clc1cc(Br)ccc1OCCn1ccnc1 | -1 | 22 | -6 | -9 | 0 | nt | nt
CCOC(=O)N1CCN(Cc2ccc3ccccc3c2)CC1 | 34* | 21 | -6 | -32 | 2 | -3% | 26%
Cc1cc(C)cc(OC(=O)c2cc(-c3ccc(Cl)cc3)on2)c1 | 1 | nt | -7 | nt | nt | nt | nt
CCOc1ccc(S(=O)(=O)Nc2cccc(C(=O)N3CCN(c4cccc(OC)c4)CC3)c2)cc1 | nt | nt | nt | -20 | ? | ? | 25%
CCC1(CC)NC(=O)N(CC(=O)OCC(=O)Nc2ccc(OC(F)(F)F)cc2)C1=O | 1 | 61* | 6 | -3 | 0 | -1% | -2%
C/C(CCc1ccco1)=N/NC(=O)CCC(=O)Nc1ccc(Br)cc1 | 0 | -7 | -2 | -7 | -1 | nt | nt
O=C(NCc1cccs1)C1CCCN1C(=O)Nc1ccccc1 (stereo unspecified) | 1 | 5 | -9 | -14 | 0 | nt | nt
Cc1nc(NCCc2ccccc2)c2nnn(Cc3ccccc3Cl)c2n1 | 23 | -3 | -16 | -4 | 9 | 22% | 19%
COc1ccc2oc(C(=O)Nc3cccc(S(=O)(=O)N4CCOCC4)c3)c(C)c2c1 | 0 | -4 | -3 | 5 | 1 | 3% | -2%
CCOc1ccccc1N1CCN(CC(O)COc2ccc3c(C)cc(=O)oc3c2)CC1 (stereo unspecified) | 55* | 65* | -14 | -6 | 13 | -4% | 14%
Cc1ccccc1OCC(=O)OCc1cc(=O)n2nc(-c3cccs3)sc2n1 | -1 | nt | -8 | nt | nt | nt | nt
Cc1cc(C)c(S(=O)(=O)NC2CC(C)(C)NC(C)(C)C2)cc1C | 30* | 15 | 2 | 1 | -3 | 9% | 6%
COC(=O)c1c(Oc2ccc(OC)cc2)nnc(-c2ccccc2)c1-c1ccccc1 | -1 | nt | nt | nt | nt | nt | nt
O=C(Nn1cnnc1)c1ccncc1 | 0 | 9 | -4 | -2 | -2 | -7% | -2%
O=[N+]([O-])c1ccc(NS(=O)(=O)N2CCOCC2)cc1 | nt | nt | nt | -14 | -4 | nt | nt
O=C(N/N=C/c1ccccc1[N+](=O)[O-])c1cccs1 | 0 | -19 | -13 | -2 | 2 | nt | nt
CN1CCc2c(sc(NC(=O)c3ccc([N+](=O)[O-])o3)c2C(N)=O)C1 | 75* | 29 | -19 | -12 | 1 | -20% | 2%
CCCCNC(=O)[C@@](CC)(ONc1ccccc1C(F)(F)F)c1cccc2ccccc12 | 0 | 6 | -2 | -14 | -5 | nt | nt
CC(C)OCC(O)CS(=O)(=O)Cc1ccccc1 (stereo unspecified) | 58* | 8 | -26 | -5 | -3 | -8% | -6%
CN(C)c1ccc(CNC(=O)c2cccn2-c2nnc(N3CCCCC3)s2)cc1 | 0 | nt | 2 | nt | nt | nt | nt
COc1cccc(C(=O)NC2CCCC2)c1 | 0 | -1 | 0 | -9 | 6 | nt | nt
Fc1ccccc1N1CCN(C2CCCN(Cc3ccccc3C(F)(F)F)C2)CC1 (stereo unspecified) | nt | nt | -9 | -4 | -2 | 3% | 21%
Cc1cccc(C)c1OC(=O)C(c1ccccc1)c1ccccc1 | 0 | -10 | 10 | 1 | -3 | nt | nt
O=C(NC1(Cc2ccccc2)CCN(CCc2cccs2)C1=O)c1ccccc1 (stereo unspecified) | 0 | 0 | 10 | -4 | 4 | -11% | -4%
COCCNc1nc(Nc2ccc(C(=O)OC)cc2)c2sccc2n1 | nt | nt | nt | -11 | -4 | nt | nt
SMILES | D2 ag-1 | D2 antagonist | D2 PAM-1 | D2 PAM-2 | D2 ag-2 | D3 ag | D2 ag-3
Clc1cccc(CN2CCN(c3ncccn3)CC2)c1Cl | 69* | 61* | -34 | 24 | ? | 23% | 50µM*
CN(C)c1ccc(Cl)c(NC(N)=S)c1 | nt | nt | nt | -4 | -5 | nt | nt
COc1ccccc1OCC(=O)NC1CCSc2ccccc21 (stereo unspecified) | 1 | -8 | -1 | 0 | -6 | -8% | 4%
CC(=O)c1c(C)[nH]c(C(=O)OCC(=O)Nc2nnc(-c3ccccc3)o2)c1C | 0 | 35* | -2 | 2 | 5 | 2% | -2%
Cc1nc2c(C#N)c(C)[nH]n2c(=O)c1Cc1ccccc1 | 0 | 17 | 0 | -11 | 0 | nt | nt
O=C(O)CC/C(=N\Nc1ccc(S(=O)(=O)N2CCCC2)cc1[N+](=O)[O-])c1cccs1 | 1 | -2 | 12 | -17 | -4 | nt | nt
CC(=O)c1ccc(S(=O)(=O)N2CCCC(N(C)CCc3ccccn3)C2)cc1 (stereo unspecified) | 55* | -13 | -19 | -16 | -4 | -11% | -1%
CC(C)[C@H](Nc1ccc(S(=O)(=O)N2CCOCC2)cc1[N+](=O)[O-])C(=O)OCC(=O)N(C(C)C)C(C)C | 2 | 23 | 1 | -10 | 0 | -9% | 7%
COc1ccccc1CNC(=O)COC(=O)CSc1ccc(C)c(C)c1 | 0 | -5 | -5 | -12 | -3 | -7% | -5%
CCc1ccc(NC(=O)CSc2nc(C)cc(COC)c2C#N)cc1 | 0 | nt | nt | nt | nt | nt | nt
C/C=C/C(=O)OCC(=O)Nc1cccc(Br)c1 | 4 | -5 | -1 | -2 | 8 | nt | nt
CCc1cc(C(=O)NNC(=O)CCN2CCN(c3ccccc3)CC2)sc1C | 80* | 66* | -15 | -22 | 4 | ? | ?
Cc1c(Cl)cccc1NS(=O)(=O)c1ccccc1 | nt | nt | nt | -4 | -3 | nt | nt
CN1CCN(C(=O)N2c3ccccc3C=Cc3ccccc32)CC1 | 54* | -11 | -18 | -10 | -1 | -4% | -4%
CC(Oc1ccc(Br)cc1)C(=O)NNC(=O)CCN1CCN(c2ccccc2)CC1 (stereo unspecified) | 38* | 61* | -15 | -36 | 4 | 39% | ?
O=C(O)c1ccc(NC(=O)c2ccc3c(c2)C(=O)N(c2ccccc2)C3=O)cc1 | 0 | 7 | 2 | -5 | -6 | nt | nt
CCCOc1ccc(C(=O)NNC(=S)NC(=O)c2ccco2)cc1 | 34* | 15 | -4 | -13 | -9 | -6% | -9%
